Experimental data as given in PubChem BioAssay (NCI).
Compounds without any hit were thinned out: in the full panel of roughly 79,000, 15% have a hit. Unmarked numbers belong to inactive results. Active and inactive are the calls of the source. Rule as the data show it: active = growth inhibition above about 70%; inactive = the rest.

Legend:
[1] = NCI Yeast Anticancer Drug Screen. Data for the rad50 strain (AID 155);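 also: 0% = growth of vehicle-only cultures of the same strain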; details: S. cerevisiae rad50 strain growth inhibition, active compounds read high
Procedure, shortened: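 DNA repair mutant yeast, compound exposure, growth read-out; inhibition is taken relative to vehicle.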

[2] = NCI Yeast Anticancer Drug Screen. Data for the mec2-1 strain (AID 157); details: S. cerevisiae mec2-1 strain, active compounds read high
Procedure, shortened: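 Mutant yeast (mec2-1) grown with compound; growth inhibition relative to vehicle control reported.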

[3] = NCI Yeast Anticancer Drug Screen. Data for the sgs1 mgt1 strain (AID 161);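 also: 0% = growth of cultures given vehicle only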; details: S. cerevisiae sgs1 mgt1 strain, active compounds read high
Procedure, shortened: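 This yeast growth screen uses a strain with defined DNA-repair lesions; compound-treated growth is compared with vehicle-treated growth.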

[4] = NCI Yeast Anticancer Drug Screen. Data for the cln2 rad14 strain (AID 165);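 also: 0% = growth equal to vehicle treated cultures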; details: S. cerevisiae cln2 rad14 strain, active compounds read high
Procedure, shortened: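 Readout is yeast growth inhibition versus vehicle-treated controls, using a strain with cln2 and rad14 alterations exposed to compound.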

[5] = NCI Yeast Anticancer Drug Screen. Data for the bub3 strain (AID 167); details: S. cerevisiae bub3 mutant strain, active compounds read high
Procedure, shortened: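 In this screen, a yeast mutant lacking normal mitotic checkpoint function is challenged with compound. Relative growth versus vehicle gives the inhibition value.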

[6] = NCI Yeast Anticancer Drug Screen. Data for the mlh1 rad18 strain (AID 175); details: S. cerevisiae mlh1 rad18 strain growth inhibition, active compounds read high
Procedure, shortened: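 Genetically defined yeast (DNA repair-deficient) exposed to compounds; growth inhibition determined relative to vehicle.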

[7] = at 5.0 µM (retest, dose inferred, filed as 0.5)
[8] = at 50.0 µM (retest, dose inferred, filed as 5.0)

SMILES	growth inhibition [1, 7]	growth inhibition [1, 8]	growth inhibition ([1]; at 50.0 µM)	growth inhibition [2, 7]	growth inhibition [2, 8]	growth inhibition ([2]; at 50.0 µM)	growth inhibition [3, 7]	growth inhibition [3, 8]	growth inhibition ([3]; at 50.0 µM)	growth inhibition [4, 7]	growth inhibition [4, 8]	growth inhibition ([4]; at 50.0 µM)	growth inhibition [5, 7]	growth inhibition [5, 8]	growth inhibition ([5]; at 50.0 µM)	growth inhibition [6, 7]	growth inhibition [6, 8]	growth inhibition ([6]; at 50.0 µM)
COc1ccc(Nc2nc3ccccc3s2)cc1	1%	15%	21%	-3%	0%	35.4%	0%	35%	38.3%	-7%	-14%	-66%	5%	42%	85.8% (active)	10%	15%	58.7%
O=[N+]([O-])c1ccc(N2CCCC(n3cccc3)C2)c([N+](=O)[O-])c1 (configuration not stated)	7%	38%	47.6%	-2%	5%	46.2%	4%	27%	61.3%	12%	49%	50.2%	-9%	50%	67.6%	1%	55%	48.5%
CN(/N=C\c1ccc2ccccc2c1)C1=NCCCN1	97% (active)	68%	56.8%	99% (active)	67%	33.6%	98% (active)	56%	49.6%	97% (active)	66%	7.7%	98% (active)	96% (active)	99.2% (active)	97% (active)	79% (active)	60.9%
COc1cc(Cc2n[nH]c(=S)n2-c2ccccc2)c(S(=O)(=O)N2CCOCC2)cc1OC	4%	1%	-10.2%	-2%	-5%	-5.2%	9%	-6%	-0.7%	1%	0%	82.7% (active)	-3%	7%	-32%	-2%	-62%	11.4%
CC1=C/C(=C(/c2ccc(O)c(C)c2)c2ccccc2C(=O)O)C=CC1=O	-13%	99% (active)	99% (active)	-3%	99% (active)	99.5% (active)	-9%	99% (active)	99.1% (active)	-28%	98% (active)	99.1% (active)	-8%	99% (active)	99.2% (active)	6%	99% (active)	99% (active)
SCCc1ccccn1	-3%	20%	0.4%	-2%	20%	42%	1%	13%	3.65%	-6%	10%	15.1%	-1%	14%	32.1%	-1%	19%	73.1% (active)
Cc1ccc(C(=O)CC(O)(C(F)(F)F)C(F)(F)F)cc1[N+](=O)[O-]	17%	95% (active)	88.9% (active)	-17%	97% (active)	90% (active)	3%	45%	92.2% (active)	25%	94% (active)	89.5% (active)	5%	96% (active)	90.5% (active)	9%	97% (active)	87.4% (active)
Cn1cc(CCC(=O)C2C=CC=CC2=NC(=O)CCCl)c2ccccc21 (configuration not stated)	11%	7%	-3.6%	7%	-6%	12.8%	-1%	-20%	-4%	14%	14%	14.3%	11%	7%	8.95%	-2%	1%	-17.1%
CC1CCN(c2cc(-c3cc4ccccc4o3)oc(=O)c2C#N)CC1	7%	1%	66.5%	2%	3%	56.7%	3%	0%	68.5%	7%	-1%	33.1%	2%	-1%	39.9%	-5%	3%	74.7% (active)
